# Experimental data: PubChem BioAssay
# Target: Pro-neuregulin-1, membrane-bound isoform (Homo sapiens) (UniProt Q02297)
# Assay: NRG1 binders on small-molecule microarrays, primary screen, psychiatric disease protein project, biochemical, small-molecule microarray, fluorescence 635/667 (AID 1075);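 further: score combines 667 nm spot fluorescence with signal to noise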
# Conditions: NRG1 binding, 635 nm fluorescence, higher = more signal
# Chain of Pro-neuregulin-1, membrane-bound isoform (Homo sapiens) (Q02297 whole entry, looked up, canonical isoform): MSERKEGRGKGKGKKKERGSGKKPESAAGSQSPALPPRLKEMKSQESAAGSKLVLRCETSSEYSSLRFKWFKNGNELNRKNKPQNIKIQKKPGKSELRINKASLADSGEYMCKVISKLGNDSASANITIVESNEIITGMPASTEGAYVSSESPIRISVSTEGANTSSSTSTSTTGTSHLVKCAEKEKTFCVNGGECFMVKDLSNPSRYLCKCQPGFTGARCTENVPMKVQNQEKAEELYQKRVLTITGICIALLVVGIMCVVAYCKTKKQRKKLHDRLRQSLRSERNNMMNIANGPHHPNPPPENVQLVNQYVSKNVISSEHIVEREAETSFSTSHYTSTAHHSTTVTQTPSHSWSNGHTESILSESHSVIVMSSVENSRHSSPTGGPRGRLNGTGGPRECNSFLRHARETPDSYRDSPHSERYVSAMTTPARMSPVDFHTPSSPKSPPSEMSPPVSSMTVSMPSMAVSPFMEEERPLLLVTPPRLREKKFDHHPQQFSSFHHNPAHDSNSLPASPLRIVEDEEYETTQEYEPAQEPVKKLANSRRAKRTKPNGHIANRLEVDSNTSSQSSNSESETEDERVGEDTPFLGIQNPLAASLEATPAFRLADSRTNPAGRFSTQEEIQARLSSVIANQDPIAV
row,SMILES,composite z-score
1,COC(=O)[C@@]1(Cc2ccc(OC)cc2)[C@H]2c3cc(C(=O)N(C)C)n(Cc4cc(C)n(C)n4)c3C[C@H]2CN1C(=O)c1ccccc1,1.92
2,O=C(NCc1ccccc1)[C@]1(Cc2ccccc2)N=C(c2ccc(OCCCO)cc2)O[C@@H]1c1ccccc1,1.31
3,[N-]=[N+]=NCc1ccccc1[C@H]1OC(c2ccc(OCCCO)cc2)=N[C@@]1(Cc1ccccc1N=[N+]=[N-])C(=O)N1CCCCC1,1.32
4,COCCOC(=O)N1C(=O)[C@@]2(c3ccccc31)[C@H](c1ccc(OCCO)cc1)N1[C@H](c3ccccc3)[C@H](c3ccccc3)OC(=O)[C@H]1[C@@H]2C(=O)NC[C@H](O)c1ccccc1,1.52
5,COc1ccc(C(=O)Nc2ccc3c(c2)[C@]2(O[C@@H](CCO)[C@H]([Si](C)(C)c4ccc(OC)cc4)[C@H]2C)C(=O)N3Cc2ccccc2)cc1,0.725
6,CN(C)C(=O)[C@]1(Cc2ccccc2N=[N+]=[N-])N=C(c2ccc(OCCCO)cc2)O[C@@H]1c1ccccc1CN=[N+]=[N-],1.8
7,COCCOC(=O)N1C(=O)[C@@]2(c3cc(C#Cc4ccc(OC)cc4)ccc31)[C@H](C(=O)N1CCc3cc(OC)c(OC)cc3C1)[C@H]1C(=O)O[C@H](c3ccccc3)[C@H](c3ccccc3)N1[C@@H]2c1ccc(O)cc1,1.17
8,COc1ccc(C#Cc2ccc3c(c2)[C@]2(C(=O)N3)[C@H](C(N)=O)[C@H]3C(=O)O[C@H](c4ccccc4)[C@H](c4ccccc4)N3[C@@H]2c2ccc(O)cc2)cc1,1.57
9,COc1ccc([Si](C)(C)[C@@H]2[C@@H](CCO)O[C@]3(C(=O)N(Cc4ccccc4)c4ccc(N5C(=O)COc6ccccc65)cc43)[C@H]2C)cc1,0.666
10,CC(C)(C)OC(=O)CC[C@@]1(C(=O)N2CCCCC2)N=C(c2ccc(OCCCO)cc2)O[C@@H]1c1ccccc1CN=[N+]=[N-],1.98
11,CC(C)C(CO)N1C(=O)[C@@H]2[C@H]3C(=O)OCC=C[C@H]3OC23C=CCN(CCN2CCOCC2)C(=O)[C@@H]13 (stereo not given in full),0.0853
12,CN1C(=O)C2C=CC(C(O)c3cccc4ccccc34)N(NC(=O)OC(C)(C)C)C2C1=O (stereo not given),2.11
13,COCCOC(=O)N1C(=O)[C@@]2(c3cc(C#Cc4ccc(OC)cc4)ccc31)[C@H](C(=O)N1CCc3cc(OC)c(OC)cc3C1)[C@H]1C(=O)O[C@H](c3ccccc3)[C@H](c3ccccc3)N1[C@@H]2c1ccc(OCCO)cc1,0.62
14,CCOC(=O)C1=CC[C@@H](c2ccccc2)N(S(=O)(=O)c2ccc(C)cc2)[C@H]1C=C(C)C,0.944
15,C[N+](C)(C)CCCC[C@@H]1NC(=O)[C@H]2C[C@@H](C(=O)NCCCCCCN)[C@@H](c3cccc(OCCO)c3)N2C1=O,1.14
16,COC(=O)C(CC#Cc1ccc2c(c1)[C@]1(C(=O)N2)[C@H](c2ccc(O)cc2)N2[C@H](c3ccccc3)[C@H](c3ccccc3)OC(=O)[C@H]2[C@@H]1C(N)=O)C(=O)OC,-0.605
17,CCOc1cc(C(O)C2C=CC3C(=O)NC(=O)C3N2Nc2ccccn2)ccc1O (stereo not given),0.18
18,C[N+](C)(C)CCCCCCNC(=O)[C@@H]1C[C@@H]2C(=O)NCC(=O)N2[C@@H]1c1cccc(OCCO)c1,0.021

row,SMILES,composite z-score
1,O=C1c2ccccc2C(=O)C2CC([C@H]3Oc4ccccc4S(=O)(=O)N4CCC[C@@H]34)=CCC12 (stereo not given in full),0.583
2,CCCc1cc2c(n1Cc1ccc(OC)cc1)C(C)C1CN(C(=O)c3ccccc3)C(C)(C(=O)OC)C21 (stereo not given),1.81
3,CC(=O)NCCCC[C@@H]1NC(=O)[C@@H]2C[C@H](C(=O)NCCCC[N+](C)(C)C)[C@H](c3cccc(OCCO)c3)N2C1=O,0.82
4,[N-]=[N+]=Nc1ccccc1[C@@H]1OC(c2ccc(OCCCO)cc2)=N[C@]1(CCS(=O)(=O)c1ccccc1)C(=O)NCc1ccccc1,1.9
5,CN(C)CCCC[C@@H]1NC(=O)[C@H]2C[C@@H](C(=O)NCCCCCCNC(=O)CS)[C@@H](c3ccc(O)cc3)N2C1=O,0.848
6,COC(=O)[C@@]1(Cc2ccc(OC)cc2)[C@H]2c3cc(C(=O)N4CCCC4)n(Cc4ccc(C)o4)c3C[C@H]2CN1C(=O)c1ccccc1,1.83
7,O=C1N(Cc2ccccc2)c2ccccc2[C@H]2OC(c3ccc(OCCCO)cc3)=N[C@@]12CCS(=O)(=O)c1ccccc1,1.76
8,COCCCNC(=O)[C@]1(Cc2ccccc2)N=C(c2ccc(OCCCO)cc2)O[C@@H]1c1ccccc1N=[N+]=[N-],0.725
9,CCCCC(=C=CC[C@H](O)c1cccc(OCCO)c1)C[C@H](O)COCc1ccccc1,-0.491
10,COC(=O)c1ccc(OC)c(/C=C\CC(CCc2ccccc2)OC(=O)c2ccncc2)c1 (stereo not given),-0.0697
11,COc1ccc([Si](C)(C)[C@H]2[C@H](CC(=O)N3CCC[C@H]3CO)O[C@@]3(C(=O)N(Cc4ccc(N5C(=O)c6cccc7cccc5c67)cc4)c4ccccc43)[C@@H]2C)cc1,0.916
12,COc1cc(NN2C(C(O)c3ccc(I)cc3)C=CC3C(=O)N(C)C(=O)C32)cc(OC)c1OC (stereo not given),1.96
13,C=CCC(OC(C)=O)[C@@H]1[C@@H](N(Cc2ccc(-c3ccccc3)cc2)C(=O)c2cccc3ccccc23)c2cc(OCCCO)ccc2N1C(=O)c1ccc2ccccc2n1 (stereo not given in full),0.152
14,C=CCC(OC(C)=O)[C@@H]1[C@@H](N(Cc2cccc3ccccc23)C(=O)Cc2ccc(F)cc2)c2cc(OCCCO)ccc2N1C(=O)Cc1ccc(OC)cc1 (stereo not given in full),-0.418
15,O=C1O[C@H](c2ccccc2)[C@H](c2ccccc2)N2[C@H]1[C@@H](C(=O)N1CCN(c3ncccn3)CC1)[C@]1(C(=O)Nc3ccc(C#CCCO)cc31)[C@H]2c1ccccc1OCCO,1.64
16,COC(=O)[C@@]1(Cc2ccccc2)[C@H]2c3cc(C(=O)N4CCCC4)n(CCO)c3C[C@H]2CN1C(=O)c1ccccc1,1.62
17,COCCCNC(=O)[C@@]1(Cc2ccccc2I)c2ccccc2C(=O)N(Cc2ccccc2Cl)[C@H]1c1ccc(CO)cc1,1.3
